The source made the active and inactive calls.
Assays:
[1] = binders of probe aFSTL3 on microarray, primary screen, stem cell growth factor project, biochemical, small-molecule microarray, fluorescence 635/667 (AID 1064); conditions: higher = more signal;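 further: measures binding of the biotinylated anti-FSTL3 antibody to printed compounds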
[2] = binders from COS7 lysate, DM2A8 probe, primary screen, torsin A project, cell lysate, small-molecule microarray, fluorescence 635/667 (AID 1065); conditions: higher = more signal, COS7 lysate expressing mutant human TOR1A
[3] = binders of probe aFGF2 on microarray, primary screen, stem cell growth factor project, biochemical, small-molecule microarray, fluorescence 635/667 (AID 1067); conditions: higher = more signal;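 further: measures binding of biotinylated aFGF2 protein to printed compounds on slides; z-score merges feature fluorescence and signal-to-noise across triplicate slides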
[4] = binders of probe aFGF10 on microarray, primary screen, stem cell growth factor project, biochemical, small-molecule microarray, fluorescence 635/667 (AID 1071); conditions: higher = more signal;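 further: score merges 667 nm spot intensity and signal to noise from triplicate slides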
[5] = target: Neurogenic locus notch homolog protein 2 (Homo sapiens) (UniProt Q04721); test: Notch2 binders on small-molecule microarrays, primary screen, biochemical, small-molecule microarray, 635 nm fluorescence, stem cell growth factors (AID 1073); conditions: Notch2 binding, higher = more signal
[6] = target: Pro-neuregulin-1, membrane-bound isoform (Homo sapiens) (UniProt Q02297); test: NRG1 binders on small-molecule microarrays, primary screen, psychiatric disease protein project, biochemical, small-molecule microarray, fluorescence 635/667 (AID 1075); conditions: NRG1 binding, 635 nm fluorescence, higher = more signal;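 further: score combines 667 nm spot fluorescence with signal to noise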
[7] = tested on: Neuregulin-1 EGF-like domain; test: binders of neuregulin-1 EGF-like domain, primary screen, biochemical, small-molecule microarray, 635 nm fluorescence (AID 1081); conditions: small-molecule microarray binding, higher = more signal;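 further: binding of the protein to compounds printed on small-molecule microarray slides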
[8] = FRG1 promoter luciferase signal modulators, primary screen, FRG1 inhibition for FSHD, cell-based, C2C12 myotubes, firefly/Renilla luciferase, luminescence (AID 1084); conditions: higher = more signal, called active from +8 up or from −8 down
[9] = binders of probe aFST on microarray, primary screen, stem cell growth factor project, biochemical, small-molecule microarray, fluorescence 635/667 (AID 1086); conditions: higher = more signal;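 further: score merges 667 nm fluorescence with signal-to-noise of each printed compound spot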
[10] = binders of probe aHhip on microarray, primary screen, stem cell growth factor project, biochemical, small-molecule microarray, fluorescence 635/667 (AID 1087); conditions: higher = more signal;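 further: score merges spot fluorescence at 667nm with spot signal to noise ratio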
[11] = tested on: PRMT1 (protein arginine N-methyltransferase 1); test: PRMT1 binders on small-molecule microarrays, primary screen, biochemical, small-molecule microarray, 635 nm fluorescence (AID 1088); conditions: small-molecule microarray binding, higher = more signal;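 further: binding of Prmt1 protein to compounds spotted on small-molecule microarray slides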
[12] = yeast growth modulation, basal conditions, primary screen, YJM789 clinical isolate, OD600, 24 h (AID 1089);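 further: growth of clinical yeast isolate S. cerevisiae YJM 789 seeded 1000 cells per well; test concentration not given here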; conditions: S. cerevisiae YJM789 growth, higher = more signal, called active from +8 up or from −8 down
[13] = fission yeast growth modulation, primary screen, strain 972, OD600, 24 h, no modulator (AID 1090);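 further: basal condition with compound alone and no growth modifier present; test concentration not given here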; conditions: S. pombe 972 growth, higher = more signal, called active from +8 up or from −8 down
[14] = S. cerevisiae growth modulation with rapamycin, primary screen, strain BY4716, OD600, 96 h (AID 1091); conditions: higher = more signal, called active from +8 up or from −8 down; further: test concentration not given here
[15] = target: Torsin-1A-interacting protein 2 (Homo sapiens) (UniProt Q8NFQ8); test: LULL1 binders on small-molecule microarray, primary screen, cell lysate, human LULL1 lysate, 635/667 nm fluorescence (AID 1092); conditions: hLULL1 lysate binding, 635 nm fluorescence, higher = more signal;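 further: probe is lysate of COS7 cells overexpressing human LULL1; score merges per-feature 667 nm fluorescence with signal-to-noise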
[16] = E. coli growth modulation, two-sided OD650, primary screen, E. coli filamentation project, strain DRC41, 24 h (AID 1093); conditions: OD650, 24 h, higher = more signal, called active from +8 up or from −8 down;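 further: MC1000 strain lacking acrAB efflux and sulA so SOS filamentation is blocked; test concentration not given here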
[17] = small-molecule microarray binders of probe aLefty2, primary screen, biochemical, biotinylated probe, 635/667 nm fluorescence (AID 1094); conditions: higher = more signal;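 further: score merges spot fluorescence near 667 nm with spot signal-to-noise ratio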
[18] = tested on: Noggin (protein binding on small-molecule microarray); test: Noggin binders on small-molecule microarray, primary screen, biochemical, 635/667 nm fluorescence (AID 1095); conditions: 635 nm fluorescence, higher = more signal;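 further: score merges 667 nm feature fluorescence with signal to noise over triplicate slides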
[19] = target: Neurogenic locus notch homolog protein 3 (Homo sapiens) (UniProt Q9UM47); test: NOTCH3 binders on small-molecule microarray, primary screen, biochemical, 635/667 nm fluorescence (AID 1096); conditions: NOTCH3 binding, 635 nm fluorescence, higher = more signal
[20] = small-molecule microarray binders of probe aEGFR, primary screen, biochemical, biotinylated probe, 635/667 nm fluorescence (AID 1097); conditions: higher = more signal;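 further: probe is a biotinylated anti-EGFR antibody binding compounds printed on slides; score combines fluorescence near 667 nm and signal to noise of each spot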

Chain of Pro-neuregulin-1, membrane-bound isoform (Homo sapiens) (Q02297 whole entry, looked up, the tested form may be a part, canonical isoform): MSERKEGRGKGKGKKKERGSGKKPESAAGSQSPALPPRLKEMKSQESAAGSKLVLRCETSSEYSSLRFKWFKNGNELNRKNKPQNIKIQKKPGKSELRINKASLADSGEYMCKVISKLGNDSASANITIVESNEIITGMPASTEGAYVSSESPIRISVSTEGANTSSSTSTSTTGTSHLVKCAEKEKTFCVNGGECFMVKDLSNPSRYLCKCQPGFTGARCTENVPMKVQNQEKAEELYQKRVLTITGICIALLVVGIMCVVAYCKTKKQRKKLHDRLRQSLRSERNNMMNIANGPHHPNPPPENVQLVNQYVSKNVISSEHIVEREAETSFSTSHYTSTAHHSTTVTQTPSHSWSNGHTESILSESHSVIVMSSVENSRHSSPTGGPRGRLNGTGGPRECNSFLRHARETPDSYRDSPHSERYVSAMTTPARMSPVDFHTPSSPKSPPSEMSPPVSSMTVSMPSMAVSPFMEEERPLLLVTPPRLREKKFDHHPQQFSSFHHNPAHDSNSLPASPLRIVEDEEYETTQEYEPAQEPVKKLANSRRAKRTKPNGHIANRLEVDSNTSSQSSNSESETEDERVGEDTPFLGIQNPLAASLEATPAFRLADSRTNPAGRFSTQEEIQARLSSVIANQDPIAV
Chain of Neurogenic locus notch homolog protein 3 (Homo sapiens) (Q9UM47 whole entry, looked up): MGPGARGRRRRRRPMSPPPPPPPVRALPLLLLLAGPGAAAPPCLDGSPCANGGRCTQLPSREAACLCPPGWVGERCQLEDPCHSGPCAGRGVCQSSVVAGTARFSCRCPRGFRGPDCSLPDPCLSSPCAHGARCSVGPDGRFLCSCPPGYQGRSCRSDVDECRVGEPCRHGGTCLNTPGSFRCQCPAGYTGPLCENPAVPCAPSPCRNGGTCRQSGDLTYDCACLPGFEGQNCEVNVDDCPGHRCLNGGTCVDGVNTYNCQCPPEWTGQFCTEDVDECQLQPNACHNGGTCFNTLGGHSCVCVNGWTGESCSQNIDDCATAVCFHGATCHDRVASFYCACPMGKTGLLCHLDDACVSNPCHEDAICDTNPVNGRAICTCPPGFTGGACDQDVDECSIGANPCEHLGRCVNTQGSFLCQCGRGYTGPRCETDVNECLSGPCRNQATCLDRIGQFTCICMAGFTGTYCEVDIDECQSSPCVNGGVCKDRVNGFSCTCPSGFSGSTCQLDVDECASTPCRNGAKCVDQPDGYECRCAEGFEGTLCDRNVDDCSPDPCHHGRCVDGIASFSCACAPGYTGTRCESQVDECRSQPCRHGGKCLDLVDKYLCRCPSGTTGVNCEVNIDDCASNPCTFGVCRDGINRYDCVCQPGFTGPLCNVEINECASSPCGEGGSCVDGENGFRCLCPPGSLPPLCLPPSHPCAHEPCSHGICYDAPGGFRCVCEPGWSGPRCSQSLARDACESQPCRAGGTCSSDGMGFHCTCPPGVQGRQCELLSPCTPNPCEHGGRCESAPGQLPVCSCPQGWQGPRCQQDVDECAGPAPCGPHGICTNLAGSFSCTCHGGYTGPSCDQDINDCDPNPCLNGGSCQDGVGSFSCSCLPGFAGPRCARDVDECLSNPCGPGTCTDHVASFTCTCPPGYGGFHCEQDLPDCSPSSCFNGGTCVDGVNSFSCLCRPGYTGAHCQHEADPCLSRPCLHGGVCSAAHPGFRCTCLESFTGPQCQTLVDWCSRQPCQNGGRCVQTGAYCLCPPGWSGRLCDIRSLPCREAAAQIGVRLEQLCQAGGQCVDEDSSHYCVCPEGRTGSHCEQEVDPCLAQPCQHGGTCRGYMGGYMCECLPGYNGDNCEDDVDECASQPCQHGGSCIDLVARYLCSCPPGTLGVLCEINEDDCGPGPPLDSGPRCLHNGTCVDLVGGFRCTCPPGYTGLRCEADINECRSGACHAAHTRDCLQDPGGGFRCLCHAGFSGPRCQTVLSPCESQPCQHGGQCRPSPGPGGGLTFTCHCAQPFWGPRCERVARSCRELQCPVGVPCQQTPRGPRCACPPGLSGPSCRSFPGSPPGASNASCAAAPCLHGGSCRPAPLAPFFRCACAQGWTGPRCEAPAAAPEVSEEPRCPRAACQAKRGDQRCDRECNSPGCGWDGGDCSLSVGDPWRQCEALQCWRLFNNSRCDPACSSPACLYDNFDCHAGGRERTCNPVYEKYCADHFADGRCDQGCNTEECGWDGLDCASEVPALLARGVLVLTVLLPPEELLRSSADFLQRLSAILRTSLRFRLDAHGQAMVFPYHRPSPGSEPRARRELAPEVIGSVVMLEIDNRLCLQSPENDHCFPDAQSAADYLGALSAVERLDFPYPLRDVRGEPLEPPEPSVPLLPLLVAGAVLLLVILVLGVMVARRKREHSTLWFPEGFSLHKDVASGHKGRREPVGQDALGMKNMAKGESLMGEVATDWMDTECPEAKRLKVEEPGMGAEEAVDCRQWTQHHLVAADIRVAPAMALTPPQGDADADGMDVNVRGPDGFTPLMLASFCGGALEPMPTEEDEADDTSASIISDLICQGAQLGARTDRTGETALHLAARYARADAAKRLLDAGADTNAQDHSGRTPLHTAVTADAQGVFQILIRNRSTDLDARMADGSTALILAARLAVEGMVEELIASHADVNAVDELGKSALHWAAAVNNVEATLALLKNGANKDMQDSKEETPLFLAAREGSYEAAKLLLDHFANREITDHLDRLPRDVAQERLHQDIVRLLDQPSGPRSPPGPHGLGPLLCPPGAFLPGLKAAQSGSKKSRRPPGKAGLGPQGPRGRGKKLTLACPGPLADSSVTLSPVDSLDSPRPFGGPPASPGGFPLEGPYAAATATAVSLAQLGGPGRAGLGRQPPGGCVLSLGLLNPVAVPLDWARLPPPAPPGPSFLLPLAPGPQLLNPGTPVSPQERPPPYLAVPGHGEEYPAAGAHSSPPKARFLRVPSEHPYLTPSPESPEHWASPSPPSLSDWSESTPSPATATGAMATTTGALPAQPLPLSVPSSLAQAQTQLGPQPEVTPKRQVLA
Chain of Torsin-1A-interacting protein 2 (Homo sapiens) (Q8NFQ8 whole entry, looked up): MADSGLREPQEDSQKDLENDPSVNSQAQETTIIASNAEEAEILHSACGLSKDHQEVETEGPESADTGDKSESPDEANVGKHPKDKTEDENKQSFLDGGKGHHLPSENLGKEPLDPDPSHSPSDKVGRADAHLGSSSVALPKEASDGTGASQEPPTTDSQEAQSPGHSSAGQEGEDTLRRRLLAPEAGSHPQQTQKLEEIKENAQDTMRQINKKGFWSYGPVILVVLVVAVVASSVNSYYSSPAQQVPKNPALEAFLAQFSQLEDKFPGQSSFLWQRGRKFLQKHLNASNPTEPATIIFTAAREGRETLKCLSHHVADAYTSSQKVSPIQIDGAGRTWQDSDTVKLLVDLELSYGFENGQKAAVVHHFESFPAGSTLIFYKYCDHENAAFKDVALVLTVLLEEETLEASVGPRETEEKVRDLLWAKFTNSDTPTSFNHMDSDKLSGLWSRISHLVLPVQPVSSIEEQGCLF

CCCC=C(CCC)[C@@H](NS(=O)(=O)CC12CCC(CC1=O)C2(C)C)c1ccc(C(=O)OC)cc1 (stereo not given in full)
composite z-score [1]: -0.126
composite z-score [2]: 0.645
composite z-score [3]: 0.291
composite z-score [4]: 0.375
composite z-score [5]: 0.621
composite z-score [6]: 0.128
composite z-score [7]: 1.09
z-score [8]: 2.86 (inactive)
composite z-score [9]: 0.974
composite z-score [10]: 0.274
composite z-score [11]: 0.788
z-score [12]: -0.723 (inactive)
z-score [13]: -0.005 (inactive)
z-score [14]: -0.909 (inactive)
composite z-score [15]: 3.78
z-score [16]: 0.0623 (inactive)
composite z-score [17]: 0.0672
composite z-score [18]: -0.132
composite z-score [19]: 0.408
composite z-score [20]: 0.471

CN1C2C=C(CCCO)C(C3C(=O)N(C(N)=O)C(=O)C32)C1C1CC1 (stereo not given)
composite z-score [1]: -0.263
composite z-score [2]: 0.416
composite z-score [3]: -0.0959
composite z-score [4]: -0.148
composite z-score [5]: -0.536
composite z-score [6]: 0.0343
composite z-score [7]: 0.949
z-score [8]: 0.397 (inactive)
composite z-score [9]: -0.57
composite z-score [10]: 0.0274
composite z-score [11]: -0.0255
z-score [12]: -0.163 (inactive)
z-score [13]: -0.0516 (inactive)
z-score [14]: -0.32 (inactive)
composite z-score [15]: 0.0963
z-score [16]: -0.583 (inactive)
composite z-score [17]: -0.0812
composite z-score [18]: -0.22
composite z-score [19]: -0.523
composite z-score [20]: -0.163

CC(C)N1C(=O)c2ccccc2[C@@H](C(=O)NCCN2CCOCC2)[C@@H]1c1ccc(CO)cc1
composite z-score [1]: 0.197
composite z-score [2]: -0.831
composite z-score [3]: -0.22
composite z-score [4]: -1.54
composite z-score [5]: -1.61
composite z-score [6]: 1.12
composite z-score [7]: 1.28
z-score [8]: -0.571 (inactive)
composite z-score [9]: -0.727
composite z-score [10]: -0.284
composite z-score [11]: -1.01
z-score [12]: 0.696 (inactive)
z-score [13]: 0.098 (inactive)
z-score [14]: 0.673 (inactive)
composite z-score [15]: 0.518
z-score [16]: -0.589 (inactive)
composite z-score [17]: -0.0613
composite z-score [18]: -0.465
composite z-score [19]: -0.616
composite z-score [20]: -0.212

Cc1ccc(S[C@]2(C(=O)O)CC(=O)N(C3CCCCC3)[C@@H]2c2ccc(CO)cc2I)cc1
composite z-score [1]: -0.0155
composite z-score [2]: 0.165
composite z-score [3]: -0.0986
composite z-score [4]: 0.52
composite z-score [5]: 0.762
composite z-score [6]: 1.43
composite z-score [7]: 1.2
z-score [8]: -0.163 (inactive)
composite z-score [9]: 1.23
composite z-score [10]: -0.0898
composite z-score [11]: 1.5
z-score [12]: -0.693 (inactive)
z-score [13]: -0.472 (inactive)
z-score [14]: 0.253 (inactive)
composite z-score [15]: 3.35
z-score [16]: 0.843 (inactive)
composite z-score [17]: 0.274
composite z-score [18]: -0.0104
composite z-score [19]: 0.754
composite z-score [20]: -0.0369

Cc1ccc(S[C@]2(C(=O)NCc3ccccc3)CC(=O)N(C3CCCCC3)[C@@H]2c2ccc(CO)cc2I)cc1
composite z-score [1]: 1.27
composite z-score [2]: -0.0582
composite z-score [3]: 0.11
composite z-score [4]: 0.339
composite z-score [5]: 0.553
composite z-score [6]: 1.17
composite z-score [7]: 1.19
z-score [8]: -2.84 (inactive)
composite z-score [9]: 0.455
composite z-score [10]: -0.132
composite z-score [11]: 1.15
z-score [12]: -0.727 (inactive)
z-score [13]: -0.462 (inactive)
z-score [14]: 0.861 (inactive)
composite z-score [15]: 2.72
z-score [16]: -0.455 (inactive)
composite z-score [17]: -0.0948
composite z-score [18]: 0.147
composite z-score [19]: 0.237
composite z-score [20]: -0.139

C=CCNC(=O)[C@@H]1[C@H]2C(=O)O[C@H](c3ccccc3)[C@H](c3ccccc3)N2[C@H](c2ccccc2OCCO)[C@@]12C(=O)Nc1ccc(C#CCCO)cc12
composite z-score [1]: -0.501
composite z-score [2]: 0.143
composite z-score [3]: 0.0013
composite z-score [4]: 0.0379
composite z-score [5]: 0.611
composite z-score [6]: 0.99
composite z-score [7]: 1.19
z-score [8]: -0.452 (inactive)
composite z-score [9]: 0.954
composite z-score [10]: 0.154
composite z-score [11]: 1.55
z-score [12]: 1.31 (inactive)
z-score [13]: -1.46 (inactive)
z-score [14]: 3.43 (inactive)
composite z-score [15]: 2.3
z-score [16]: -0.372 (inactive)
composite z-score [17]: -0.106
composite z-score [18]: 1.23
composite z-score [19]: 0.686
composite z-score [20]: -0.165

O=C(NCCN1CCOCC1)[C@@H]1c2ccccc2C(=O)N(Cc2ccccc2Cl)[C@H]1c1ccc(CO)cc1
composite z-score [1]: -0.138
composite z-score [2]: -0.483
composite z-score [3]: -0.15
composite z-score [4]: -0.758
composite z-score [5]: -0.922
composite z-score [6]: 0.923
composite z-score [7]: 1.32
z-score [8]: -2.41 (inactive)
composite z-score [9]: 0.263
composite z-score [10]: -0.391
composite z-score [11]: -0.7
z-score [12]: 0.506 (inactive)
z-score [13]: 0.545 (inactive)
z-score [14]: -0.214 (inactive)
composite z-score [15]: -0.201
z-score [16]: 0.561 (inactive)
composite z-score [17]: -0.547
composite z-score [18]: -1.31
composite z-score [19]: -1.4
composite z-score [20]: -0.362

CCCC#C[Si](O[C@H](CC)c1cn([C@H](C)c2ccccc2)nn1)(C(C)C)C(C)C
composite z-score [1]: -0.4
composite z-score [2]: 1.31
composite z-score [3]: -0.0407
composite z-score [4]: 0.468
composite z-score [5]: 0.97
composite z-score [6]: 0.0607
composite z-score [7]: 0.181
z-score [8]: 0.337 (inactive)
composite z-score [9]: 0.593
composite z-score [10]: -0.407
composite z-score [11]: 0.817
z-score [12]: -0.764 (inactive)
z-score [13]: -10.2 (active)
z-score [14]: -3.25 (inactive)
composite z-score [15]: 1.05
z-score [16]: 2.37 (inactive)
composite z-score [17]: 0.0539
composite z-score [18]: 0.316
composite z-score [19]: 0.579
composite z-score [20]: 0.359

NC(=O)[C@H]1[C@@H]2C(=O)O[C@@H](c3ccccc3)[C@@H](c3ccccc3)N2[C@@H](c2ccc(OCCO)cc2)[C@]12C(=O)Nc1ccc(C#CCCO)cc12
composite z-score [1]: 0.127
composite z-score [2]: 0.685
composite z-score [3]: -0.0524
composite z-score [4]: 0.715
composite z-score [5]: 0.874
composite z-score [6]: 0.874
composite z-score [7]: 1.02
z-score [8]: 1.7 (inactive)
composite z-score [9]: 0.232
composite z-score [10]: -0.275
composite z-score [11]: 1.41
z-score [12]: 1.62 (inactive)
z-score [13]: 0.547 (inactive)
z-score [14]: 3.63 (inactive)
composite z-score [15]: 1.7
z-score [16]: -0.595 (inactive)
composite z-score [17]: -0.0636
composite z-score [18]: 0.425
composite z-score [19]: 0.164
composite z-score [20]: 0.0932

CC1=C2[C@@H](CCc3ccccc3)OB(O)C[C@@H]2[C@@H]2C(=O)N(Cc3ccccc3)C(=O)[C@@H]2C1
composite z-score [1]: -0.575
composite z-score [2]: -0.0096
composite z-score [3]: -0.155
composite z-score [4]: 0.0928
composite z-score [5]: 0.529
composite z-score [6]: 0.0808
composite z-score [7]: 1.02
z-score [8]: -0.0949 (inactive)
composite z-score [9]: 0.0584
composite z-score [10]: -0.0618
composite z-score [11]: 0.433
z-score [12]: -0.763 (inactive)
z-score [13]: -2.47 (inactive)
z-score [14]: -0.993 (inactive)
composite z-score [15]: 1.24
z-score [16]: -0.116 (inactive)
composite z-score [17]: -0.116
composite z-score [18]: 0.694
composite z-score [19]: 0.57
composite z-score [20]: -0.0381
